# Results filed as inconclusive are left out. Active and inactive are the calls of the source. The calls were made as follows: active = hit-call score of the fitted dose curve at least 0.9, where 1 is the maximum; inconclusive = response in the unintended direction; inactive = score below 0.9.
# Legend:
# [1] = target: human Vascular Endothelial Growth Factor Receptor 1 (VEGFR1), FLT1 (gene 2321) (UniProt P17948); assay: NVS_ENZ_hVEGFR1: NovaScreen (NVS) Enzymatic Assay for human Vascular Endothelial Growth Factor Receptor 1 (VEGFR1) (AID 2283226)
# Method in brief: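 Kinase activity of recombinant human VEGFR1 was read by fluorescence after electrophoretic separation of product from substrate, 1 h post-dosing; initial duplicate single-point testing at 25 uM, followed by concentration-series follow-up, with DMSO as baseline.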
# [2] = target: human Vascular Endothelial Growth Factor Receptor 3 (VEGFR3), FLT4 (gene 2324) (UniProt P35916); assay: NVS_ENZ_hVEGFR3: NovaScreen (NVS) Enzymatic Assay for human Vascular Endothelial Growth Factor Receptor 3 (VEGFR3) (AID 2283229)
# Sequence of human Vascular Endothelial Growth Factor Receptor 3 (VEGFR3), FLT4 (gene 2324) (P35916 whole entry, looked up): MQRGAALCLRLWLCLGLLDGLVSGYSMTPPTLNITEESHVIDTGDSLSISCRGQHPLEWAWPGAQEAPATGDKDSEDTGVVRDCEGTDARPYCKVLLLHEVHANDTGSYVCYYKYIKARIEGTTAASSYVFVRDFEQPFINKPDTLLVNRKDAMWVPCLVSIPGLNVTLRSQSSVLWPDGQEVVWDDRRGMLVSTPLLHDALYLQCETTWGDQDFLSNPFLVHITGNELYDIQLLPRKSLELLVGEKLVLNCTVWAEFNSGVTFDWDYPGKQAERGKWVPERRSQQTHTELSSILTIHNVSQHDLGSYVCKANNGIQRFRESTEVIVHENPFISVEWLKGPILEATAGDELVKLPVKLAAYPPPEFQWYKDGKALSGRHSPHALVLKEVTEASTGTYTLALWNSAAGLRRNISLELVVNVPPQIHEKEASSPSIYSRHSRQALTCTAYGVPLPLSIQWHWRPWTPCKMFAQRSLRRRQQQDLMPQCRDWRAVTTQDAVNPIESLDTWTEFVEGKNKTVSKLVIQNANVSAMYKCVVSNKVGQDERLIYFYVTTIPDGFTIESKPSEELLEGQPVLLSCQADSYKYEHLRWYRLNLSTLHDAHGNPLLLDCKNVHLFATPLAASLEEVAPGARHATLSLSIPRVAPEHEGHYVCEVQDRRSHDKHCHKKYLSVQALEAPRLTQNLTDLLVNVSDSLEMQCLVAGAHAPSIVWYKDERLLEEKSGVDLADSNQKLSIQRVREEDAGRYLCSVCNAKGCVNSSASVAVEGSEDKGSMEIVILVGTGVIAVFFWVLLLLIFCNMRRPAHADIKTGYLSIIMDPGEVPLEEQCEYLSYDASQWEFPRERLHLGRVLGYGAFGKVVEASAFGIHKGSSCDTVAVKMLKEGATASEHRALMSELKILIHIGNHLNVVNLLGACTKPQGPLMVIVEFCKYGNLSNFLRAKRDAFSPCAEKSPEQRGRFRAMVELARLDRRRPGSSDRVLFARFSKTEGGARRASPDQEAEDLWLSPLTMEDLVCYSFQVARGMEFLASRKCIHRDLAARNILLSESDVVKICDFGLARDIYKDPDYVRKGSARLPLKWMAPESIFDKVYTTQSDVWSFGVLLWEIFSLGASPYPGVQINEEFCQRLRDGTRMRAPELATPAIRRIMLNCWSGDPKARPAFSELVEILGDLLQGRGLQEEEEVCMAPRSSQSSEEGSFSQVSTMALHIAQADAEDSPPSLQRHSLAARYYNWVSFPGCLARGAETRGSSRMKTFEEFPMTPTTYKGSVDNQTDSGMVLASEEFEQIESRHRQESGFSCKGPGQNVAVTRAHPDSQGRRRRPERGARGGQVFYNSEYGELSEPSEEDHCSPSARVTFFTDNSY
# Method in brief: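 Chemicals first run in duplicate at 25 uM, with actives re-tested in concentration series to a top of 50 uM. Recombinant VEGFR3 activity measured after 1 h via fluorescence with mobility-shift product separation; inhibition fitted relative to DMSO.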
# [3] = target: human Vascular Endothelial Growth Factor Receptor 2 (VEGFR2), KDR (gene 3791) (UniProt P35968); assay: NVS_ENZ_hVEGFR2: NovaScreen (NVS) Enzymatic Assay for human Vascular Endothelial Growth Factor Receptor 2 (VEGFR2) (AID 2283230)
# Sequence of human Vascular Endothelial Growth Factor Receptor 2 (VEGFR2), KDR (gene 3791) (P35968 whole entry, looked up): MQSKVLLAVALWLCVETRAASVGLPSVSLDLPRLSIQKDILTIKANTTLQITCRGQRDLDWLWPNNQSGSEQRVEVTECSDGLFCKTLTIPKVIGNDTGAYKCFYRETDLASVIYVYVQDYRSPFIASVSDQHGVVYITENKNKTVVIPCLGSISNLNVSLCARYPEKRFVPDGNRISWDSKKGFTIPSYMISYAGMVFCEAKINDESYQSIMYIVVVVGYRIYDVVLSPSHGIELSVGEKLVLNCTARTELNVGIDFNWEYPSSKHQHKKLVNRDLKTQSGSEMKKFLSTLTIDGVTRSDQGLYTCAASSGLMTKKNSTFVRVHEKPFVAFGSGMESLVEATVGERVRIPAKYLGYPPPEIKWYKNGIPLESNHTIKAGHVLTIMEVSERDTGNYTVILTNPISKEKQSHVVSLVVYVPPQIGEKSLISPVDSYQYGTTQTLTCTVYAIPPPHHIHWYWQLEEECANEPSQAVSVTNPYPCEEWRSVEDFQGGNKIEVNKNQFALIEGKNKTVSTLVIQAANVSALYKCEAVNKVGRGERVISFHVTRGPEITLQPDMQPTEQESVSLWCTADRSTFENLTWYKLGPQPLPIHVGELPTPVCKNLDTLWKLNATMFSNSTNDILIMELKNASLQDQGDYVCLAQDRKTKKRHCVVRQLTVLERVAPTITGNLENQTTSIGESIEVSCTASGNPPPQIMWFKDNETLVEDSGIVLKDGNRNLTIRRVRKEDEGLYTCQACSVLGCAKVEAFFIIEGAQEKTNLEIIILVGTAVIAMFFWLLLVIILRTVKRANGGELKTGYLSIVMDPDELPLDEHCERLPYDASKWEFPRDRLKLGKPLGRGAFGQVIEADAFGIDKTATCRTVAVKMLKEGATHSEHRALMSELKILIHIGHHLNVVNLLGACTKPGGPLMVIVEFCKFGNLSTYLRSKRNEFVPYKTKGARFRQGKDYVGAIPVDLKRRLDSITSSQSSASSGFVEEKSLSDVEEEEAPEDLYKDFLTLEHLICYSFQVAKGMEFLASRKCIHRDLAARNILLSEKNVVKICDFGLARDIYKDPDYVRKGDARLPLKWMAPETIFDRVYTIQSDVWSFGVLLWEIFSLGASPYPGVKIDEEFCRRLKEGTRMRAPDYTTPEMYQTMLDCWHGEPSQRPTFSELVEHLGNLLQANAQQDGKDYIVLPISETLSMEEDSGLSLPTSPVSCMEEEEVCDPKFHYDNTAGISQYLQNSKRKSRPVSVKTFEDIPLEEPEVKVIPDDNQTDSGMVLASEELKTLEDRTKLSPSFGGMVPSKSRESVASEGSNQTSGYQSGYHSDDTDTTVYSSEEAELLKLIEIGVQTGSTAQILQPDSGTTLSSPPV
# Method in brief: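 Cell-free recombinant VEGFR2 kinase, fluorescent substrate with electrophoretic mobility-shift separation; read 1 h after dosing. Screened at 25 uM in duplicate, hits to concentration-response up to 50 uM; loss-of-signal versus DMSO.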
# [4] = target: rat Monoamine Oxidase, MAO-B, Central (MAOBC), Maob (gene 25750) (UniProt P19643); assay: NVS_ENZ_rMAOBC: NovaScreen (NVS) Enzymatic Assay for rat Monoamine Oxidase, MAO-B, Central (MAOBC) (AID 2283238)
# Sequence of rat Monoamine Oxidase, MAO-B, Central (MAOBC), Maob (gene 25750) (P19643 whole entry, looked up): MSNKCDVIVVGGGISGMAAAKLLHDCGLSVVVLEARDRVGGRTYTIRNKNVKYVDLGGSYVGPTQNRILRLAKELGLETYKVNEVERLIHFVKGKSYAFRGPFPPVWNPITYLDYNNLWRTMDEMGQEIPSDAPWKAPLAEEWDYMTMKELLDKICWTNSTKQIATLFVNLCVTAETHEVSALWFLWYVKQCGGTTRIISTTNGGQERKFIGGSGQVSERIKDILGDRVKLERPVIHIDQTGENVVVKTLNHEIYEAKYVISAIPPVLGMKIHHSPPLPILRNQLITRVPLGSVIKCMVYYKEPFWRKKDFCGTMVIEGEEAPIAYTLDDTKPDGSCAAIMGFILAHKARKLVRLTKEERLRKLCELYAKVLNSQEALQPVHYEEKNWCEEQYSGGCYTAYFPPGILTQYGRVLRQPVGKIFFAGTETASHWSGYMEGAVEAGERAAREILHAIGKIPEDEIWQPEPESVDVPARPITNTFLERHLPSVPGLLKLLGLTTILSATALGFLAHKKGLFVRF
# Method in brief: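 Here MAO-B activity in rat brain preparations is quantified radiometrically, counts taken at 1.17 hours. Concentration-response runs reach 50 uM, with plate controls, and values are fitted as loss of signal from the DMSO baseline.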
# [5] = target: bovine Dopamine Receptor (DR), Non-selective Binding, DRD1 (gene 281125) (UniProt Q95136); assay: NVS_GPCR_bDR_NonSelective: NovaScreen (NVS) G Protein-Coupled Receptor Assay for bovine Dopamine Receptor (DR), Non-selective Binding (AID 2283241)
# Sequence of bovine Dopamine Receptor (DR), Non-selective Binding, DRD1 (gene 281125) (Q95136 whole entry, looked up): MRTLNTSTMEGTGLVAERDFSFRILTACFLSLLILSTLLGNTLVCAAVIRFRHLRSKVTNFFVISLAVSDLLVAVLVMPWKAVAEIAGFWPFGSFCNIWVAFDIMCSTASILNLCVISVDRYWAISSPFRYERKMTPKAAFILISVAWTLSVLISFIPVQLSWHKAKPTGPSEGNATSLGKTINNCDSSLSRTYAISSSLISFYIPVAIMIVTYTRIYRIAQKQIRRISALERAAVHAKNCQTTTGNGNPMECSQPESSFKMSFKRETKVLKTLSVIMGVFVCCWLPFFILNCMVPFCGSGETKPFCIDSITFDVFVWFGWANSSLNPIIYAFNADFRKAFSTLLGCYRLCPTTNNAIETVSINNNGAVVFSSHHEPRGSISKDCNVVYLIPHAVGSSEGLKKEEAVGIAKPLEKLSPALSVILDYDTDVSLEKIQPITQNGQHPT
# Method in brief: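 Filter-based radioligand binding with bovine striatal membrane, incubated 1 h; DMSO as negative baseline. Initial duplicate single-point test at 25 uM preceded concentration series for actives.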
# [6] = target: Adenosine receptor A1 (Bos taurus) (UniProt P28190); assay: NVS_GPCR_bAdoR_NonSelective: NovaScreen (NVS) G Protein-Coupled Receptor Assay for bovine Adenosine Receptor (AdoR), Non-selective Binding (AID 2283244)
# Sequence of Adenosine receptor A1 (Bos taurus) (P28190 whole entry, looked up): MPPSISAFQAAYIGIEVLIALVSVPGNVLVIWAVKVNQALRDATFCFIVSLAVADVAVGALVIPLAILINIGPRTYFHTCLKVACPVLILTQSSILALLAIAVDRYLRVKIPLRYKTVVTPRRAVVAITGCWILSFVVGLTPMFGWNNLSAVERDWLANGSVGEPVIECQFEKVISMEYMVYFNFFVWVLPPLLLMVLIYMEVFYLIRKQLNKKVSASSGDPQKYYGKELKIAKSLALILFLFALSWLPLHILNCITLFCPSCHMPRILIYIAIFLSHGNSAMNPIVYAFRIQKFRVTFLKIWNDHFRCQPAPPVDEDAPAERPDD
# Method in brief: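 Cell-free binding with membranes from bovine striatum: radioligand displaced by test chemical, read after 1 h by filtration and scintillation. Single-point 25 uM duplicate primary, 50 uM top concentration in follow-up curves, DMSO baseline.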
# [7] = system: bovine Histamine 1 Receptor (H1), gene 281231; assay: NVS_GPCR_bH1: NovaScreen (NVS) G Protein-Coupled Receptor Assay for bovine Histamine 1 Receptor (H1) (AID 2283246)
# Method in brief: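 Hits from a 25 uM duplicate primary screen were retested in concentration series (top 50 uM); binding measured as scintillation-counted displacement of radioligand from bovine cerebellar membranes after 1 h, normalised to DMSO.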
# [8] = system: guinea pig Leukotriene B4 Receptor (LTB4), gene 100379538; assay: NVS_GPCR_gLTB4: NovaScreen (NVS) G Protein-Coupled Receptor Assay for guinea pig Leukotriene B4 Receptor (LTB4) (AID 2283247)
# Method in brief: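 Membranes from guinea pig spleen incubated 2 h with radioligand and compound; bound counts measured by filtration and scintillation. Screened first at 25 uM in duplicate, then actives titrated to a 50 uM top concentration relative to DMSO.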
# [9] = target: human Serotonin, 5-Hydroxytryptamine Receptor 2A (5HT2A), HTR2A (gene 3356) (UniProt P28223); assay: NVS_GPCR_h5HT2A: NovaScreen (NVS) G Protein-Coupled Receptor Assay for human Serotonin, 5-Hydroxytryptamine Receptor 2A (5HT2A) (AID 2283249)
# Method in brief: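 Radioligand displacement on human cortex tissue extract, counted by filtration and scintillation 1.5 h post-dosing. Initial single-concentration screen at 25 uM in duplicate, concentration series in follow-up; DMSO as baseline.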
# [10] = target: sheep Cyclooxygenase-1 (Cox1), PTGS1 (gene 443551) (UniProt P05979); assay: NVS_ENZ_oCOX1: NovaScreen (NVS) Enzymatic Assay for sheep Cyclooxygenase-1 (Cox1) (AID 2283239);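 also: actives reduce cyclooxygenase activity so potencies are for inhibitors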
# Sequence of sheep Cyclooxygenase-1 (Cox1), PTGS1 (gene 443551) (P05979 whole entry, looked up): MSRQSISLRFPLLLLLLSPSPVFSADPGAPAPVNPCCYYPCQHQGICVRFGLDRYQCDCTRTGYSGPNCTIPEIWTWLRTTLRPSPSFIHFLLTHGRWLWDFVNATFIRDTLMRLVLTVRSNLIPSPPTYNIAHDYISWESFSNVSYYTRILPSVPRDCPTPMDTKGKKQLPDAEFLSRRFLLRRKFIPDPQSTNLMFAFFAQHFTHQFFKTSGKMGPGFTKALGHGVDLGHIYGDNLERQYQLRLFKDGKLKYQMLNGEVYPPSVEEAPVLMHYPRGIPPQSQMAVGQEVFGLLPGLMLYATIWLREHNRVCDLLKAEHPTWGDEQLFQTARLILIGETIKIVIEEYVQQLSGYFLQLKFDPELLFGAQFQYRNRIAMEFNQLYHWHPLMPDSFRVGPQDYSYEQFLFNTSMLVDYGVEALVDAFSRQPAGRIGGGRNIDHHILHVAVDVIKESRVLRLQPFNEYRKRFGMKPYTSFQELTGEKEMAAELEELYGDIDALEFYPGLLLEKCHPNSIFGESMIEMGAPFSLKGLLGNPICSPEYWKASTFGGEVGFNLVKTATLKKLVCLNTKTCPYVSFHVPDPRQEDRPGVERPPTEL
# Method in brief: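 COX1 from ovine seminal vesicles, activity read colorimetrically about 0.66 h after dosing. Primary screen in duplicate at 25 uM; actives retested in concentration series; loss of signal fitted versus DMSO.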
# [11] = system: guinea pig Muscarinic, Peripheral (Mperiperal) Receptor, Non-selective Binding, gene 100379235; assay: NVS_GPCR_gMPeripheral_NonSelective: NovaScreen (NVS) G Protein-Coupled Receptor Assay for guinea pig Muscarinic, Peripheral (Mperiperal) Receptor, Non-selective Binding (AID 2283250)
# Method in brief: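 Screened in duplicate at 25 uM, hits retested in concentration series to 50 uM max, using bladder membrane radioligand displacement from guinea pig. Filtration and scintillation counting 1 h post-dose, fitted relative to DMSO.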
# [12] = system: rat Monoamine Oxidase, MAO-A, Central (MAOAC), gene 29253; assay: NVS_ENZ_rMAOAC: NovaScreen (NVS) Enzymatic Assay for rat Monoamine Oxidase, MAO-A, Central (MAOAC) (AID 2283243);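 also: potency refers to inhibition seen as signal drop below DMSO baseline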
# Method in brief: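 Scintillation read-out of MAO-A activity in rat brain lysate, 1.5 h post-dosing. Primary single-concentration screen: 25 uM, duplicate; actives re-tested in concentration series. DMSO = negative control/baseline.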
# [13] = NVS_GPCR_bNPY_NonSelective: NovaScreen (NVS) G Protein-Coupled Receptor Assay for bovine Neuropeptide Y (NPY) Receptor, Non-selective Binding (AID 2283245)
# Method in brief: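 Displacement of radioligand from bovine hippocampal membrane receptors, read by filtration and scintillation counting after 1 hour. Concentration-response to a top of 50 uM followed a 25 uM duplicate primary screen. Loss of signal versus DMSO.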
# [14] = target: rat Constitutive Nitric Oxide Synthase (CNOS), Nos1 (gene 24598) (UniProt P29476); assay: NVS_ENZ_rCNOS: NovaScreen (NVS) Enzymatic Assay for rat Constitutive Nitric Oxide Synthase (CNOS) (AID 2283236)
# Method in brief: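 Single 25 uM duplicate screen, then concentration series to 50 uM for chemicals meeting threshold. Rat brain membrane-derived CNOS activity detected radiometrically by filtration and scintillation counting, 1 h after compound addition; DMSO as baseline.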
# [15] = target: rat Monoamine Oxidase, MAO-B, Peripheral (MAOBP), Maob (gene 25750) (UniProt P19643); assay: NVS_ENZ_rMAOBP: NovaScreen (NVS) Enzymatic Assay for rat Monoamine Oxidase, MAO-B, Peripheral (MAOBP) (AID 2283242)
# Sequence of rat Monoamine Oxidase, MAO-B, Peripheral (MAOBP), Maob (gene 25750) (P19643 whole entry, looked up): as the sequence (P19643 whole entry, looked up) above
smiles,measurement,setting,value
C=CCOC(=O)C(C)(C)OC(=O)c1cc(-n2c(=O)cc(C(F)(F)F)n(C)c2=O)ccc1Cl,outcome,[1],inactive
CS(=O)(=O)c1ccc(C(=O)C2C(=O)CCCC2=O)c([N+](=O)[O-])c1,outcome,[2],inactive
Clc1nc(Cl)nc(Nc2ccccc2Cl)n1,outcome,[3],inactive
CNC(=O)Oc1cccc2ccccc12,AC50,[4],6.28 µM (active)
Cc1ccc(N=CN(C)C=Nc2ccc(C)cc2C)c(C)c1,outcome,[4],inactive
CCCN(CC)CC1COC2(CCC(C(C)(C)C)CC2)O1 (stereo unspecified),outcome,[5],inactive
COP(=S)(OC)SCn1nnc2ccccc2c1=O,AC50,[6],8.1 µM (active)
same,AC50,[7],2.4 µM (active)
CCN(CC)C(=O)C(C)Oc1cccc2ccccc12 (stereo unspecified),outcome,[8],inactive
O=C1C2CC=CCC2C(=O)N1SC(Cl)(Cl)Cl (stereo unspecified),outcome,[9],inactive
C=C(C)CN(CC)c1c([N+](=O)[O-])cc(C(F)(F)F)cc1[N+](=O)[O-],outcome,[8],inactive
CNC(=O)N(C)c1nnc(C(C)(C)C)s1,outcome,[10],inactive
COP(=O)(OC)O/C(C)=C/C(=O)N(C)C,outcome,[11],inactive
COCC(C)N(C(=O)CCl)c1c(C)csc1C (stereo unspecified),outcome,[10],inactive
CC1(C)CCC(=Cc2ccc(Cl)cc2)C1(O)Cn1cncn1 (stereo unspecified),outcome,[4],inactive
N#Cc1c[nH]cc1-c1cccc2c1OC(F)(F)O2,outcome,[4],inactive
same,outcome,[12],inactive
same,outcome,[13],inactive
Cc1cc(C)nc(Nc2ccccc2)n1,outcome,[12],inactive
CC(C)=CC1C(C(=O)OCc2coc(Cc3ccccc3)c2)C1(C)C (stereo unspecified),outcome,[5],inactive
same,AC50,[8],6.5 µM (active)
CN=C=S,outcome,[14],inactive
same,outcome,[15],inactive
O=C(Nc1ccccc1-c1ccc(Cl)cc1)c1cccnc1Cl,outcome,[15],inactive
CCC(C)n1c(=O)[nH]c(C)c(Br)c1=O (stereo unspecified),outcome,[6],inactive
same,outcome,[7],inactive

# From PubChem BioAssay (EPA / NIEHS)
